Most compounds without a hit are left out; they make up all but 15% or so of the library.
TDP1 cell noCPT: qHTS for Inhibitors of human tyrosyl-DNA phosphodiesterase 1 (TDP1): qHTS in cells in absence of CPT; DT40 Tdp1-/- hTDP1 cells, no CPT, ATP luminescence, 48 h; Potency, µM (doses to about 46.2 µM), for inactives: top-dose activity change, negative = growth inhibition, actives largely listed as inhibitors; 420,000 tested, 15% active; note: nearly all actives have a fitted effect of over 55% in size
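Chicken DT40 Tdp1-/- cells complemented with human TDP1, screened without camptothecin (DMSO vehicle only), 400 cells/well. Compounds pin-transferred, cells incubated at 37 °C for at least 48 hr. Growth read as ATP-dependent luminescence (CellTiter-Glo, 30 min at RT).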
DT40 TDP1 CPT: DT40-hTDP1 cell growth loss with CPT | chicken DT40 Tdp1-/-;hTDP1 cells + 20 nM CPT, ATP luminescence, 48 h | Potency, µM (doses to about 46.2 µM), for inactives: at the highest dose activity change, negative = growth inhibition, actives largely listed as inhibitors | 420,000 tested, 12% active | AID 686979; note: nearly all actives have a fitted effect of over 55% in size
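Chicken DT40 Tdp1-/- cells complemented with human TDP1, 400 cells/well, exposed to compounds plus 20 nM camptothecin for at least 48 h at 37 C; viability read as ATP content by CellTiter-Glo luminescence.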
ALOX12 inh: ALOX12 (human) lipoxygenase inhibition; Potency, µM (top dose mostly 108 µM), for the others: at the highest dose activity change, negative = inhibition, actives largely listed as inhibitors; purified 12hLO, xylenol orange hydroperoxide absorbance; 580,000 tested, 1.1% active; P18054
Target sequence (P18054 whole entry, looked up): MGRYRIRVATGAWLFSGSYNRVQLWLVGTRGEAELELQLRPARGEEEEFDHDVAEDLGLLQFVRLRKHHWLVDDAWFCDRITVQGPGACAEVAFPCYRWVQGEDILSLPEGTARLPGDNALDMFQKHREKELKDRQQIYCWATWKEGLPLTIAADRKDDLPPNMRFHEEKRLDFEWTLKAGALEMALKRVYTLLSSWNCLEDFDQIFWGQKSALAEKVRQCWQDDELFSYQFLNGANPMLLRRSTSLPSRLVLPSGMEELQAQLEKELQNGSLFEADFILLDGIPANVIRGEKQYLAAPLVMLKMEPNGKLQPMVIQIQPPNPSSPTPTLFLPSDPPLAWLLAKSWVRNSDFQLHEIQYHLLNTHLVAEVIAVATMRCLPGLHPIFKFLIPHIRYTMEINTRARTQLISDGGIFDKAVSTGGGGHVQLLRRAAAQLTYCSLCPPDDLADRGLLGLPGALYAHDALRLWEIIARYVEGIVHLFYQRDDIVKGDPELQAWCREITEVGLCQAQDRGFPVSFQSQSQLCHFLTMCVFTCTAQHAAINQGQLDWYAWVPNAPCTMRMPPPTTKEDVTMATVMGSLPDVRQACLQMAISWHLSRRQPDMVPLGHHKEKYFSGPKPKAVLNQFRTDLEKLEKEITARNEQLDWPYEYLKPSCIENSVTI
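Purified human 12hLO at 150 nM in 25 mM Hepes, 0.01% Triton X-100, pH 7.0, preincubated 15 min at room temperature with compound. Reaction started with 40 uM arachidonic acid, 30 min at room temperature. Hydroperoxide measured by Fe-xylenol orange, 573/405 nm absorbance ratio.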
VP16 counter: Gal4-VP16 reporter inhibition counter-screen. 310,000 tested, 3.5% active. Drosophila S2 Gal4-VP16 UAS-luciferase, luminescence, 20 h. Potency, µM (highest dose often 53.6 µM), inactives show at the top dose activity, negative = inhibition, hits mostly inhibitors;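 note: Gal4-VP16 expression switched on by copper sulfate through the metallothionein promoter; nearly all actives have a fitted effect of over 50% in size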
ELG1 repair inh: blocks ELG1-dependent DNA repair in HEK293T cells; Potency, µM (top dose mostly 46.1 µM), for the others: top-dose activity change, negative = inhibition, most hits filed as inhibitors; 330,000 tested, 2.3% active; AID 504467; HEK293T ELG1-luciferase reporter, luminescence, 16 h; DNA damage induced by 5-fluorouridine; note: nearly all actives have a fitted effect of over 55% in size
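Luminescence from the luciferase reporter, measured 30 min after ONE-Glo reagent at room temperature, was the read-out. Beforehand, 2,000 cells per well were exposed for 16 hr at 37 °C to 5-fluorouridine together with compound or vehicle.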
RORgamma inh: ROR gamma (mouse) transcription inhibition; P51450; Drosophila S2 Gal4-RORgamma UAS-luciferase reporter, 20 h; Potency, µM (titrated, usually from 53.6 µM), inactives show at the highest dose activity change, negative = inhibition, usual class: inhibitors; 310,000 tested, 5.4% active; AID 2551; note: nearly all actives have a fitted effect of over 60% in size
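Stably transfected Drosophila Schneider cells are the test system, with ROR gamma fused to Gal4 and luciferase under UAS control; luminescence is read after 20 hr of 700 uM copper sulfate induction at ambient temperature.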
Numbers without * were called inactive; ? = inconclusive; · = no result given; [ ] = another dose, or the depositor's remark. Calls come from the whole dose curve; as a rule, active = well fitted curve in the direction sought with a large enough effect; inconclusive = small, poorly fitted or top-dose-only effect, or another doubt; inactive = no such curve, though single readings can be large; an effect the other way counts as inactive or inconclusive. % is set by controls: 0 for no effect and ±100 for the full control effect; potency is the fitted concentration of half-maximal effect.

SMILES	TDP1 cell noCPT	DT40 TDP1 CPT	ALOX12 inh	VP16 counter	ELG1 repair inh	RORgamma inh
CCOc1ccc(NC(=O)Cn2cc(C(=O)c3ccc(F)cc3)c(=O)c3cc4c(cc32)OCO4)cc1	-27%	-28%	?	·	·	·
Cc1c(-c2ccc(Cl)cc2)oc(=O)c2c(N)n(-c3ccccc3)nc12	7.3µM*	?	0%	?	?	7.9µM*
CC1=C(C(=O)Nc2ccccc2)C(c2cccs2)n2nc(SCc3ccccc3F)nc2N1 (centres undefined)	-27%	-26%	-19%	·	·	·
CC(=O)c1c(C)[nH]c(C(=O)OCc2c(F)cccc2Cl)c1C	?	?	-6%	17%	7.3µM*	-26%
Cc1cccc(NS(=O)(=O)c2cc(-c3cnc(C)o3)ccc2C)c1	·	·	-2%	·	·	·
CCOc1ccccc1CNC(=O)CC1CCOCC1	·	·	46%	·	·	·
CCc1cc(=O)[nH]c(SCc2nc(-c3cccc(Cl)c3)no2)n1	16µM*	18µM*	-6%	·	·	·
Cc1ccc(C)c(OCC(=O)Nc2ccc3c(c2)OCO3)c1C	18µM*	?	11%	-11%	-11%	16%
CC1CCCCN1C(=O)c1ccc(CN2C(=O)NC3(CCS(=O)(=O)CC3)C2=O)cc1 (centres undefined)	·	·	7%	·	·	·
CCOc1cc(C=O)cc(Br)c1OCc1cccc(C)c1	·	·	6%	·	·	·
CC(C)Oc1ccc(C(=O)N2CCC3(CC2)C(=O)N(C)c2ccccc23)cc1	·	·	23%	·	·	·
CC(Sc1ccc(Cl)cc1)C(=O)N1CCN(c2nccs2)CC1 (centres undefined)	·	·	5%	·	·	·
CCCCC1=CC2=CC(=O)C(C)(OC(=O)CC)C(=O)C2=CN1Cc1ccc2c(c1)OCO2 (centres undefined)	15µM*	?	-60%	0%	-1%	-2%
COc1ccc([C@H]2C[C@@H](O)[C@@H](O)[C@@H]2NCc2cn(C)c3ccccc23)cc1	·	·	40µM*	·	·	·
O=C(c1c(F)c(F)c(F)c(F)c1F)N1CCN(c2cccc(C(F)(F)F)c2)CC1	18µM*	?	0%	3%	1%	1%
CCCCC(=O)N/N=C/c1ccc(-c2ccc([N+](=O)[O-])cc2)o1	16µM*	?	-10%	10%	6%	?
COc1ccc(-c2nc(S(=O)(=O)c3ccc(C)cc3)c(NCc3ccccc3)o2)cc1	16µM*	?	?	·	·	·
COc1ccccc1OCc1ccc(C(=O)Nc2ccncc2)o1	21µM*	?	15%	?	?	?
Cc1nc(C)c(-c2ccc(SCC(=O)Nc3ccccc3F)nn2)s1	15µM*	?	-18%	·	·	·
CC(=O)N1CC2(CCCCN2C2COC2)Cc2ccccc21 (centres undefined)	·	·	0%[6.33 µM]	·	·	·
O=C(N/N=C(\Cc1ncc[nH]1)c1ccccc1)c1ccncc1	4.6µM*	4.6µM*	2%	-14%	?	-37%
N#Cc1c(C2CCNCC2)cc(-c2c(O)cccc2OCC2CC2)nc1N	·	·	-5%[57.4 µM]	·	·	·
COC(=O)c1c(-c2ccc(S(C)(=O)=O)cc2)sc2cc(OC)ccc12	21µM*	?	3%	·	?	·
O=C(Cc1c[nH]c2ccccc12)N/N=C/c1ccccc1O	?	16µM*	-19%	10µM*	?	2.2µM*
COc1ccc(CCC(=O)NCCC2CCN(C(=O)Nc3cc(F)cc(F)c3)CC2)cc1	·	·	22%	·	·	·
SMILES	TDP1 cell noCPT	DT40 TDP1 CPT	ALOX12 inh	VP16 counter	ELG1 repair inh	RORgamma inh
CC(=O)Nc1cccc(C(=O)/C=C/c2ccc(N(C)C)cc2)c1	?	3%	-27%	6%	?	?
CCOC(=O)c1c(-c2ccccc2)oc2ccc(OCC)cc12	1%	11%	-10%	3%	-7%	2%
Cc1cc(C)nc(-n2nc(C)cc2NC(=O)CN2CCc3ccccc3C2)n1	23µM*	10µM*	3%[57.4 µM]	2.8µM*	3.7µM*	0.79µM*
CC(C)C(=O)N[C@@H]1C[C@H](COc2ccc(S(C)(=O)=O)cc2)[C@@H](O)[C@H]1O	·	·	104%[176 µM]	·	·	·
Cc1ccc(S(=O)(=O)c2cn(Cc3ccccc3)c3cc(N4CCCCC4)c(F)cc3c2=O)cc1	16µM*	8.2µM*	-17%	·	·	·
C=C1CC[C@H](O)CC1=C/C=C1\CCC[C@]2(C)[C@@H]([C@H](C)CC[C@@H](O)C(C)(C)O)CC[C@@H]12	24µM*	?	·	·	·	·
CC(C)CC(N)c1csc(Nc2ccc(C(=O)N(C)Cc3ccccc3)cn2)n1 (centres undefined)	5.8µM*	5.2µM*	0%	·	·	·
O=C(OCC1CC1)c1ccc(-c2ccccc2)cc1	·	·	-1%	·	·	·
CC1NC(=O)c2ccccc2-n2c1nc1cc(F)ccc1c2=O (centres undefined)	·	·	-3%	·	9%	·
CCc1ccc(OCC(=O)N(Cc2ccc(C(C)C)cc2)C2CCS(=O)(=O)C2)cc1 (centres undefined)	?	16µM*	1%	·	·	·
CC(=O)c1c(C)[nH]c(C(=O)OCC(=O)NCCCc2ccccc2)c1C	?	?	-24%	·	?	·
O=C(NC1CCCCCCC1)C1CCCN(C2CCN(Cc3ccncc3)CC2)C1 (centres undefined)	·	·	44%	·	·	·
Cc1nc(C)c(-c2ccc(SCC(=O)Nc3ccc(C)c(F)c3)nn2)s1	-28%	-22%	0%	·	·	·
Cc1c(C(=O)NCc2ccccc2)oc2ccc(S(=O)(=O)N3CCC(C)CC3)cc12	9.2µM*	9.2µM*	6%	·	·	·
Cc1ccc(Cc2c(-c3ccc(C)cc3)nc3c(C)cc(Br)cn23)cc1	16µM*	16µM*	?	·	·	·
CCN1C(=O)C2CC3(CCN(C(=O)CCc4c[nH]c5ccccc45)CC3)CN2C1=O (centres undefined)	·	·	3%	·	·	·
COc1ccc(CN2C[C@H]3CCCN3c3cc(Br)ccc3S2(=O)=O)cc1	0.92µM*	2.1µM*	·	·	?	·
CC1CCN(c2c(NCC3CCC(C(=O)NCCCc4ccccc4)CC3)c(=O)c2=O)CC1 (centres undefined)	-28%	-20%	·	-2%	10µM*	27%
Cc1c(C(=O)NCc2cccnc2)oc2ccc(S(=O)(=O)N3CC(C)CC(C)C3)cc12 (centres undefined)	-29%	?	1%	1%	-6%	22%
C/C(=N\NC(=O)c1ccc(CN(C)S(=O)(=O)c2ccc(C)cc2)cc1)c1ccc(OC(F)F)cc1	1.5µM*	?	14%	?	?	?
Cc1nc2scc(-c3ccccc3)c2c(=O)o1	-18%	-7%	12%	1%	?	-2%
CCOc1cc2[nH]c(=O)n(CCC(=O)N3CCN(c4ccccc4)CC3)c(=O)c2cc1OCC	-28%	-25%	-29%	·	·	·
